L3MBTL1 block = inhibitors of human L3MBTL1; Potency, µM (highest dose often 57.1 µM), inactives show at the top dose activity, negative = inhibition, usual class: inhibitors; 0.66% of 230,000 active; AlphaScreen L3MBTL1–H3K9me1 peptide binding; AID 485360; further: on the % scale 0 is the no-effect control and ±100 the full control effect; nearly all actives have a fitted effect of over 60% in size
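AlphaScreen proximity signal between nickel-chelate acceptor and streptavidin donor beads (final 10 ug/mL) reports binding of 50 nM L3MBTL1 to 75 nM biotin-H3 K9me1 peptide; complex incubated with compounds 30 min at room temperature; cefsulodin titration as control.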
Sfp inh = blocks B. subtilis Sfp PPTase activity. Potency, µM, inactives show largest response in the series, negative = inhibition, usual class: inhibitors. Biochemical Sfp PPTase activity, qHTS. 3.5% of 310,000 active;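 further: the enzyme is Sfp with the accession as filed and its product quenches rhodamine fluorescence; 0% = enzyme reaction without inhibitor and -100% = no enzyme wells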
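Sfp 15 nM + cpd, 15 min RT; start w/ rhodamine-CoA 5 uM, BHQ-2-YbbR 12.5 uM (final); 50 mM Hepes pH 7.6, 10 mM MgCl2, 0.01% NP-40, 0.01% BSA; read 525/598 nm at 0 and 30 min.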
G9a inh = G9a (human) methyltransferase inhibition; G9a H3K9 monomethylation, AlphaScreen, 2 h; AID 504332; 8.8% of 350,000 active; Potency, µM (titrated, usually from 102 µM), without a hit: at the highest dose activity, negative = inhibition, most hits filed as inhibitors; Q96KQ7; further: on the % scale 0 is the no-effect control and ±100 the full control effect; nearly all actives have a fitted effect of over 75% in size
Target sequence (Q96KQ7 913-1193 limits assumed): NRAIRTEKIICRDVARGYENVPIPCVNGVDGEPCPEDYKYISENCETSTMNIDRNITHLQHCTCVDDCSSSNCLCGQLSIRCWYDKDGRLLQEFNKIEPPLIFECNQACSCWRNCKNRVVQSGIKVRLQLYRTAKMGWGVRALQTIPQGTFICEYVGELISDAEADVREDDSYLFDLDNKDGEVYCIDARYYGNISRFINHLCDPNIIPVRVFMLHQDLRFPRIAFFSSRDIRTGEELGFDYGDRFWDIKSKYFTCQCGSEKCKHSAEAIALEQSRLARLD
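G9a (20 nM) preincubated 15 min RT with compounds, then 500 nM biotinylated H3K9 peptide and 20 uM SAM added; 2 h RT reaction. Monomethyl-H3K9 product detected by AlphaScreen with anti-H3K9me1 antibody, streptavidin donor and anti-rabbit IgG acceptor beads.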
BAZ2B inh = inhibitors of human BAZ2B bromodomain; 4.4% of 360,000 active; Q9UIF8; Potency, µM (top dose mostly 114 µM), without a hit: at the top dose activity change, negative = inhibition, hits mostly inhibitors; AlphaScreen BAZ2B-H3K14Ac peptide displacement; AID 504333; further: on the % scale 0 is the no-effect control and ±100 the full control effect; nearly all actives have a fitted effect of over 60% in size
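Complex of BAZ2B and biotin-H3K14Ac (50 nM apiece) forms over 30 min at RT, then faces library compounds up to 110 uM for another 30 min; AlphaScreen beads added, 20 min dark incubation, luminescence read.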
JMJD2A Tudor = inhibitors of human JMJD2A Tudor domain | O75164 | AlphaScreen JMJD2A-Tudor / H3K4me3 peptide binding | Potency, µM (doses to about 114 µM), for the others: top-dose activity change, negative = inhibition, usual class: inhibitors | 4.4% of 390,000 active | AID 504339; further: on the % scale 0 is the no-effect control and ±100 the full control effect; nearly all actives have a fitted effect of over 50% in size
HP1b chromo inh = HP1-beta chromodomain-methylated histone interaction inhibition; P83916; AlphaScreen HP1-beta / biotin-H3K9me3 peptide binding; Potency, µM (highest dose often 114 µM), without a hit: at the highest dose activity change, negative = inhibition, hits mostly inhibitors; 0.56% of 390,000 active; AID 540317; further: nearly all actives have a fitted effect of over 70% in size
Target sequence (P83916 whole entry, looked up): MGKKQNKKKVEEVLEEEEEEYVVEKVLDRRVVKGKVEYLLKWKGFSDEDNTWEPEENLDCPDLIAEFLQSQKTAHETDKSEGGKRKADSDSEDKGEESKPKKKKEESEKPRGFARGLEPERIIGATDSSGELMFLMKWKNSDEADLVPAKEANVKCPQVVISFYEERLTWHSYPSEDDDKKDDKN
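AlphaScreen: HP1-beta (50 nM) preformed 30 min with biotin-H3(1-18)K9me3 peptide (50 nM) in PBS pH 7.4, 0.01% Tween-20. Compound added for 30 min at RT, then streptavidin donor/nickel chelate acceptor beads (10 ug/mL) for 30 min.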
An asterisk follows results filed as active; u = inconclusive; x = not tested or not shown; [ ] = another dose, or the depositor's remark. In the library only some 12% were active in any assay of this set; here they are far more common. The call rests on the fitted dose curve; in most records, active means well fitted curve in the direction sought with a large enough effect; inconclusive means small, poorly fitted or top-dose-only effect, or another doubt; inactive means no such curve, though single readings can be large; an effect the other way counts as inactive or inconclusive. Potency means the concentration at half of the fitted maximal effect.

SMILES	L3MBTL1 block	Sfp inh	G9a inh	BAZ2B inh	JMJD2A Tudor	HP1b chromo inh
CC(=O)N[C@H]1[C@H](O[C@@H]2c3ccc(c(Cl)c3)Oc3cc4cc(c3O[C@@H]3O[C@H](CO)[C@@H](O)[C@H](O)C3C)Oc3ccc(cc3Cl)C[C@H]3NC(=O)[C@@H](N)c5ccc(O)c(c5)Oc5cc(O)cc(c5)[C@H](NC3=O)C(=O)N[C@H]4C(=O)N[C@H]3C(=O)N[C@@H]2C(=O)N[C@@H](C(=O)O)c2cc(O)cc(O[C@H]4O[C@H](CO)[C@@H](O)C(O)[C@@H]4O)c2-c2cc3ccc2O)O[C@H](CO)[C@@H](O)[C@@H]1O (stereo partly specified)	x	-22%	7%[5.15 µM]	x	x	x
COC(=O)C(c1ccccc1)N(Cc1cccc(CN(C(C(=O)OC)c2ccccc2)S(C)(=O)=O)c1)S(C)(=O)=O (stereo unspecified)	-8%	8%	u	-8%	-23%	16%
O=C(Nc1ccnn1C1CCN(Cc2cc(Cl)ccc2O)CC1)c1cccnc1	x	5%	5%	-16%	-30%	35%
COCCn1c(=S)[nH]c2cc(C(=O)N3CCC(C(N)=O)(N4CCCCC4)CC3)ccc2c1=O	-3%	-6%	35µM*	-36%	u	44%
Cc1ccc(NS(=O)(=O)c2cccc(C(=O)O)c2)cc1C	x	x	x	x	-11%	x
Cc1cccc(OCC(=O)O/N=C(\N)c2ccncc2)c1	x	10%	1%	-5%	-5%	-9%
CC(Oc1ccc(Cl)cc1Cl)C(=O)Nc1ccc(O)cc1 (stereo unspecified)	-18%	u	25µM*	50µM*	-5%[11.4 µM]	23%
O=C(Nc1ccccc1C(F)(F)F)c1ncn[nH]1	x	u	x	14µM*	7.9µM*	25%
Cc1ccc(C)c(S(=O)(=O)ON2C(=O)c3ccccc3C2=O)c1	15%	18µM*	7.9µM*	-6%	u	32µM*
O=C(CCCCCN1CCN(c2ccccc2-c2ccccc2)CC1)NC1CCCc2ccccc21 (stereo unspecified)	x	x	13µM*	x	x	x
Cc1cc(=S)cc(C)n1CCO	1%	-14%	13µM*	-7%	-16%	13%
COc1ccc(C(=O)CCNc2ccc3c(c2)OCCO3)cc1	-5%	-8%	3.2µM*	-27%	-19%	-5%
COc1ccc(CNc2ncncc2-c2c(C)noc2C)c(OC)c1	x	12%	-7%[0.501 µM]	x	x	x
CC1CCN(CCCCOc2ccccc2F)CC1	x	-6%	-15%	50µM*	10µM*	1%
CCCC(c1nnnn1C(C)(C)CC)N1CCN(C(=O)c2ccco2)CC1 (stereo unspecified)	x	-12%	89µM*	-8%	-28%	6%
CCc1c(C)sc(NC(=O)c2cc(-c3ccc(OC)c(OC)c3)on2)c1C#N	8%	11%	7.9µM*	3%	-6%	u
O=C(c1ccc(NC(=S)NCc2ccco2)cc1)N1CCCCC1	3%	u	50µM*	-26%	-25%	-5%
O=C(Nc1cc(S(=O)(=O)N2CCOCC2)ccc1N1CCCC1)c1ccc(Cl)cc1	-9%	x	1.8µM*	-5%	u	u
Cn1c(SCc2ccc(Br)cc2)nnc1-c1ccccn1	-1%	9%	u	79µM*	-5%	3%
COC(=O)C1=C(C)N(CC(C)C)C(=O)/C1=C\c1cccs1	x	3%	40µM*	50µM*	45µM*	16µM*
CCOc1c2c(c(-c3ccc4c(c3)OCO4)c3cc(OC)c(OC)cc13)C(=O)OC2	x	x	x	x	-15%	-6%
COCc1c(C(=O)N2CCN(c3ccc(C(F)(F)F)cn3)CC2)oc2ccccc12	x	-1%	13%[59 µM]	-2%	-9%	44%
CCc1ccccc1Nc1ncnc2c1cnn2-c1ccc(Cl)cc1	x	x	5%[59 µM]	-2%	-15%	-7%
COc1ccc(OC)c(S(=O)(=O)NCC(c2ccco2)N2CCc3ccccc32)c1 (stereo unspecified)	-25%	x	50µM*	u	u	-34%
COc1cccc(CSc2ccc(S(=O)(=O)N3CCOCC3)cc2C(=O)NCC2CCCO2)c1OC (stereo unspecified)	x	-26%	40µM*	10%	-7%	-8%
SMILES	L3MBTL1 block	Sfp inh	G9a inh	BAZ2B inh	JMJD2A Tudor	HP1b chromo inh
O=c1[nH]cnc2c1sc(=S)n2-c1ccccc1	10%	18µM*	2.2µM*	6%	89µM*	-36%
Cc1c(N=C(N)/N=C(\N)Nc2ccc(Br)cc2)c(=O)n(-c2ccccc2)n1C	8%	8%	43%[59 µM]	14%	32µM*	13%
CC(C)N1CCN(c2ccc(C(=O)c3c(-c4ccc(O)cc4)sc4cc(O)ccc34)cc2)CC1	x	-20%	x	x	x	x
Cc1ccc(S(=O)(=O)CCC(=O)N(C)C2CCCCC2)cc1	x	3%	42%	-5%	2%	23%
CC(Cc1n[nH]c(=S)n1N)c1ccccc1 (stereo unspecified)	x	56µM*	7.9µM*	15%	3.2µM*	u
CCOC(=O)C1(Cc2ccccc2C(F)(F)F)CCN(C(C)CCn2cccn2)CC1 (stereo unspecified)	u	-8%	x	45µM*	-17%	28%
NC(=O)c1sc2nc3c(c(-c4ccc(Cl)cc4)c2c1N)CCCC3	x	-23%	11µM*	-4%	6%	41%
O=C(Cc1cccc2ccccc12)N/N=C/c1ccc(OC(=O)/C=C/c2ccco2)cc1	25µM*	-10%	13%[59 µM]	-35%	-18%	10%
COc1ccc(/C=C2\SC(=S)N(CC(=O)N3CCN(C)CC3)C2=O)cc1	-8%	-2%	-22%	-30%	-27%	-9%
Fc1ccccc1OCCCCCN1CCCC1	-3%	10%	-5%[59 µM]	-3%	-31%	1%
CCN(CC)C(=O)Cn1c(=O)n(CCCCCC(=O)NCc2ccc(C)cc2)c(=O)c2sccc21	x	x	6%[59 µM]	0%	3%	33%
COc1ccc(OC)c(N2Cc3ccccc3C2)c1	-7%	-26%	7.9µM*	3%	u	7%
CCOc1ccc(C(=O)OCC(=O)Nc2cccnc2Cl)cc1OCC	0%	x	x	x	-7%	28%
O=C(O)CCc1ccc(-c2ccc(Cl)cc2)n1CC(=O)O	-10%	-18%	45µM*	-32%	u	25%
Cc1ccc(/C=N/N2CCN(c3ccccc3)CC2)cc1	6%	-9%	-13%	14%	-3%	22%
CC1(C)CC(N2CCN(Cc3ccccc3)CC2)=CC(=[N+]2CCCCC2)C1	x	16%	u	-20%	18µM*	71µM*
COc1ccccc1N1CC(C)(C)C(=O)N(C(=O)c2ccc(Cl)cc2)C1=S	-10%	20%	40µM*	-34%	u	-6%
O=C1c2ccccc2C(=O)N1OS(=O)(=O)c1ccccc1	3%	10µM*	4µM*	-11%	x	x
CC1(C)Cc2nc3sc4c(SCC(=O)NCc5ccco5)ncnc4c3cc2CO1	x	u	u	-26%	-21%	16%
CN1CCC(=NNc2ccc(S(=O)(=O)N3CCOCC3)cc2[N+](=O)[O-])CC1	-10%	-3%	-22%[59 µM]	-12%	-26%	-12%
CCOC(=O)c1cccnc1SC(CC)C(=O)N1CCOCC1 (stereo unspecified)	0%	11%	-39%	3%	-6%	8%

Screening data (PubChem BioAssay)
